Most compounds without a hit are left out; they make up all but 3.7% or so of the library.
HTT cytoprotect: qHTS Multiplex Assay to Identify Dual Action Probes in a Cell Model of Huntington: Cytoprotection (ATP). actives 0.14% (n = 230,000). PC12 HTT-Q103 induced, cytoprotection, ATP luminescence, 40 h. AID 1471, 2008. Potency, µM (series often up to 56.4 µM), for inactives: cytoprotection (ATP increase), usual class: activators; note: % of control where 0% means no effect; nearly all actives have a fitted effect of over 45% in size
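PC12 cells stably carrying ecdysone-inducible Htt exon 1 (Q103)–GFP were induced with 100 nM tebufenozide (final) alongside library compounds in a dose series. Cytoprotection was scored as retained ATP by ATPlite luminescence.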
HTT aggregate: qHTS Multiplex Assay to Identify Dual Action Probes in a Cell Model of Huntington: Aggregate Formation (GFP); PC12 HttQ103-GFP aggregates, Acumen cytometry, 40 h; Potency, µM (doses to about 46.1 µM), for the others: at the highest dose activity change, negative = inhibition, usual class: inhibitors; actives 1.1% (n = 220,000); note: % is set by controls: 0 for no effect and ±100 for the full control effect; nearly all actives have a fitted effect of over 60% in size
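Multiplexed with ATP-based cell death, this channel scores GFP aggregates in PC12 cells expressing inducible HTTex1-Q103-GFP. Induction used 100 nM tebufenozide; compounds were tested in concentration series.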
Tau fluor counter: Counterscreen qHTS for Inhibitors of Tau Fibril Formation, Fluorescence Polarization | actives 0.93% (n = 280,000) | tau K18 P301L Alexa594 fluorescence, heparin fibrillization | AID 1463, 2008 | Potency, µM (highest dose often 57.7 µM), for inactives: at the highest dose activity change, negative = decrease; note: % is set by controls: 0 for no effect and ±100 for the full control effect; nearly all actives have a fitted effect of over 55% in size
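Human K18 P301L tau (15 uM unlabeled plus 0.24 uM Alexa 594-labeled, final) in 100 mM sodium acetate pH 7 was mixed with compound and 20 uM heparin and incubated 6 hr at 37 C.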
Tau fibril FP: qHTS for Inhibitors of Tau Fibril Formation, Fluorescence Polarization; K18 P301L tau heparin fibrillization, Alexa594 FP, 6 h; Potency, µM (series often up to 57.7 µM), for the others: top-dose activity, negative = inhibition, most hits filed as inhibitors; actives 0.39% (n = 280,000); note: % is set by controls: 0 for no effect and ±100 for the full control effect; nearly all actives have a fitted effect of over 55% in size
Target sequence (P10636 561-689 P618L limits assumed): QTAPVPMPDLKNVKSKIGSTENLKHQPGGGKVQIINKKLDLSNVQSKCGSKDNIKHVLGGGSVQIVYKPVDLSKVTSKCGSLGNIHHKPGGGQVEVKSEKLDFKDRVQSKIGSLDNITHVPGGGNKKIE
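Heparin (20 uM) drove fibril formation of recombinant tau K18 P301L, 15 uM unlabeled with 0.24 uM Alexa 594 label, for 6 hr at 37 C in 100 mM sodium acetate pH 7. Fluorescence polarization (555/632 nm) read 1 hr after 30 uM ThT.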
Tau ThT inhib: qHTS for Inhibitors of Tau Fibril Formation, Thioflavin T Binding. Microtubule-associated protein tau (Homo sapiens), P10636. recombinant tau K18 P301L (four-repeat tau fragment), heparin-induced fibrillization, ThT fluorescence. Potency, µM (highest dose often 57.4 µM), for the others: at the highest dose activity, negative = inhibition, actives largely listed as inhibitors. actives 2.1% (n = 270,000). AID 1460, 2008; note: % is set by controls: 0 for no effect and ±100 for the full control effect; nearly all actives have a fitted effect of over 55% in size
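Heparin-induced (20 uM) aggregation of recombinant human K18 P301L tau, 15 uM unlabeled with 0.24 uM labeled, pH 7 acetate buffer, 6 hr at 37 C with compound. Fibrils quantified by 30 uM ThT fluorescence after 1 hr ambient incubation.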
An asterisk follows results filed as active; [ ] = another dose, or the depositor's remark. Calls come from the whole dose curve; as a rule, active = well fitted curve in the direction sought with a large enough effect; inconclusive = small, poorly fitted or top-dose-only effect, or another doubt; inactive = no such curve, though single readings can be large; an effect the other way counts as inactive or inconclusive. Potency is the fitted concentration of half-maximal effect.

Results for NC(C(=O)O)C(CC(=O)O)c1ccc(Cl)cc1 (stereo unspecified) ?
HTT cytoprotect: -12%; Tau fluor counter: 0%; Tau fibril FP: 3%; Tau ThT inhib: 5%

What do the screens show for `Cc1ccc(S(=O)(=O)Nc2ccc3nc(C)sc3c2)cc1`?
HTT cytoprotect: -48%; HTT aggregate: 14µM*; Tau fluor counter: -21%; Tau fibril FP: -2%; Tau ThT inhib: -10%

How did CN(c1ccccc1)c1ccc(/C=C(\CCC(=O)O)c2nc3ccccc3s2)cc1[N+](=O)[O-] do in these assays?
HTT cytoprotect: 9%[10 µM]; HTT aggregate: 10%; Tau fluor counter: inconclusive; Tau fibril FP: -21%; Tau ThT inhib: 14µM*

How did O=[N+]([O-])c1ccc(N=Nc2ccc(O)cc2O)cc1 do in these assays?
HTT cytoprotect: -147%; HTT aggregate: 1.3µM*; Tau fluor counter: 14µM*[quencher]; Tau fibril FP: -13%; Tau ThT inhib: 2.5µM*

What do the screens show for `CN1/C(=C\C(=O)c2cncc(Br)c2)C(C)(C)c2ccccc21`?
HTT cytoprotect: 7%[10 µM]; HTT aggregate: 16µM*; Tau fluor counter: 17%; Tau fibril FP: 8%; Tau ThT inhib: inconclusive

How did O=C(COC(=O)c1ccc2c(c1)C(=O)N(c1cccc3ncccc13)C2=O)c1ccc(Cl)cc1 do in these assays?
HTT cytoprotect: 25%[10 µM]; HTT aggregate: -17%; Tau fluor counter: -13%; Tau fibril FP: -1%; Tau ThT inhib: inconclusive

Results for CN(C)CC(CN(C)C)c1ccccn1 ?
HTT cytoprotect: -1%[10 µM]

How did COC(=O)[C@@]1(Cc2ccccc2)[C@H]2c3cc(C(=O)N4CCCC4)n(Cc4ccc(OC)c(OC)c4)c3C[C@H]2CN1C(=O)c1ccccc1 do in these assays?
HTT cytoprotect: 2%; Tau fluor counter: -11%; Tau fibril FP: -2%; Tau ThT inhib: inconclusive

Results for Nc1c(-c2ccccc2)nc(Cl)nc1-c1ccccc1 ?
HTT cytoprotect: -6%; HTT aggregate: 15%; Tau fluor counter: -8%; Tau fibril FP: 1%; Tau ThT inhib: -9%

What do the screens show for `CCOc1ccccc1NC(=O)C(=O)N/N=C/c1ccc([N+](=O)[O-])cc1`?
HTT aggregate: 25%; Tau fluor counter: -18%; Tau fibril FP: -6%; Tau ThT inhib: -15%

Results for CNC(=S)N/N=C/c1cn(CCOc2cccc(OC)c2)c2ccccc12 ?
HTT cytoprotect: inconclusive; HTT aggregate: 4%; Tau fluor counter: inconclusive; Tau fibril FP: 15%; Tau ThT inhib: inconclusive

How did N#C/C(=C\c1ccc([N+](=O)[O-])o1)C(=O)Nc1ccc(F)cc1 do in these assays?
HTT cytoprotect: -4%[10 µM]; HTT aggregate: inconclusive; Tau fluor counter: inconclusive; Tau fibril FP: inconclusive; Tau ThT inhib: 14µM*

Results for O=c1cc(O)c2sc(Nc3ccc(F)c(Cl)c3)nc2[nH]1 ?
HTT cytoprotect: -18%; HTT aggregate: -9%; Tau fluor counter: inconclusive; Tau fibril FP: inconclusive; Tau ThT inhib: 28µM*

Results for O=[N+]([O-])c1cc(S(=O)(=O)C(F)(F)F)ccc1Sc1nc2ccccc2s1 ?
HTT cytoprotect: -76%; HTT aggregate: -15%[9.22 µM]; Tau fluor counter: 13µM*[quencher]; Tau fibril FP: -13%; Tau ThT inhib: 16µM*

Results for COc1cc(C=O)c([N+](=O)[O-])cc1OC ?
HTT cytoprotect: -20%; Tau fluor counter: inconclusive; Tau fibril FP: 6.3µM*; Tau ThT inhib: 3.2µM*

How did CC(C)COc1ccc(C(=O)Nc2onc3c2CCCC3)cc1 do in these assays?
Tau fluor counter: inconclusive; Tau fibril FP: -2%; Tau ThT inhib: inconclusive

Results for CCN1CCN(c2nc3ccccc3nc2C(C#N)C(=O)OC2CCCCC2)CC1 (stereo unspecified) ?
HTT cytoprotect: -33%; HTT aggregate: 0%; Tau fluor counter: -8%; Tau fibril FP: 4%; Tau ThT inhib: inconclusive

How did O=C(Nc1nc(-c2ccc(Cl)s2)cs1)c1cccs1 do in these assays?
HTT cytoprotect: -73%[0.074 µM]; HTT aggregate: inconclusive; Tau fluor counter: 28µM*[quencher]; Tau fibril FP: inconclusive; Tau ThT inhib: inconclusive

Results for N#CC1=C2SCN(Cc3ccccc3)CN2C(=O)CC1c1ccc2c(c1)OCO2 (stereo unspecified) ?
HTT cytoprotect: -24%[0.074 µM]; HTT aggregate: 11%; Tau fluor counter: -23%; Tau fibril FP: inconclusive; Tau ThT inhib: 20µM*

Results for O=C(Cc1ccccc1)Nc1sc2c(c1C(=O)Nc1ccc(Br)cc1)CCCC2 ?
Tau fluor counter: -12%; Tau fibril FP: -6%; Tau ThT inhib: -6%

What do the screens show for `Cc1oc(-c2ccc(C(=O)N(C)Cc3ccccc3)cc2)nc1CN1CCc2ccccc21`?
Tau fluor counter: -15%; Tau fibril FP: 8%; Tau ThT inhib: -17%

Results for CC1=NN(c2ccccc2)C(=O)/C1=C\c1cc(C)n(-c2cccnc2)c1C ?
HTT cytoprotect: 1%[10 µM]; HTT aggregate: -9%[9.22 µM]; Tau fluor counter: -20%; Tau fibril FP: -8%; Tau ThT inhib: inconclusive

How did COc1cccc(/C=N/Nc2cc(-n3nc(C)cc3-c3ccccc3)ncn2)c1O do in these assays?
HTT cytoprotect: -89%[10 µM]; HTT aggregate: inconclusive; Tau fluor counter: inconclusive; Tau fibril FP: -12%; Tau ThT inhib: -7%

What do the screens show for `CCN=c1scc(C)n1/N=C/c1ccc(O)c(O)c1O`?
HTT cytoprotect: -28%; HTT aggregate: 31%; Tau fluor counter: inconclusive; Tau fibril FP: 22µM*; Tau ThT inhib: 11µM*

Results for COc1ccc(C(=O)/C(=C\c2ccco2)N2C=CC=CC2=C(C#N)C#N)cc1 ?
HTT cytoprotect: inconclusive; HTT aggregate: 6.3µM*; Tau fluor counter: inconclusive; Tau fibril FP: inconclusive; Tau ThT inhib: 13µM*

Results for COCCNc1ncnc2ccc(-c3ccccc3C)cc12 ?
HTT cytoprotect: -69%

How did Cc1nc(Nc2ccc(Cl)cc2)cc(-c2ccccc2)n1 do in these assays?
Tau fluor counter: 13µM*[quencher]; Tau fibril FP: 28µM*; Tau ThT inhib: 21%

Results for CC(=O)N[C@@H](CCC(=O)O)C(=O)O ?
HTT cytoprotect: 2µM*; HTT aggregate: 8%

What do the screens show for `Oc1ccc2c(c1)OCC1(O)Cc3cc(O)c(O)cc3C21` (stereo unspecified)?
HTT cytoprotect: -339%; Tau fluor counter: inconclusive; Tau fibril FP: inconclusive; Tau ThT inhib: 22µM*
